# Source: PubChem BioAssay
# Rows were chosen to be rich in hits. Some 1.4% of all compounds tested hit in one or more screens of this group.
# CCHF vOTU inh: CCHFV vOTU protease inhibitors, primary screen, biochemical, Pep-AMC substrate, fluorescence. Crimean-Congo hemorrhagic fever virus L polyprotein viral ovarian tumor (vOTU) protease …. inhibition, % at 11.5 µM. 0.55% of 370,000 active. AID 651958, 2012; in the data active = inhibition above about 30%; note: 0% = vehicle wells with enzyme and 100% = no enzyme wells
# BJeLR viability: MLPCN primary cell-based screen for lethality selective to Ras in HRASV12 cells; 0.17% of 300,000 active; AID 1554, 2009; BJeLR (HRASV12) viability, CellTiter-Glo ATP luminescence, 48 h; inhibition, % (test concentration not listed); in the data active = inhibition above about 50%
# MazEF act: activators of E. coli MazEF toxin-antitoxin RNase, primary screen, biochemical, fluorescence, uHTS; AID 504720, 2011; Endoribonuclease toxin MazF (Escherichia coli (strain K12)), P0AE70; activation, % at 20 µM; FAM/BHQ RNA-DNA oligo cleavage fluorescence, 5 h; 0.32% of 350,000 active; in the data active = activation above about 50%
# Target sequence (P0AE70 whole entry, looked up): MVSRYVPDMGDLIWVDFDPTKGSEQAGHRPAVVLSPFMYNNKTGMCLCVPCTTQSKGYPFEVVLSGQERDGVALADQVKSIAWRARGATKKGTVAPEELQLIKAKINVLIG
# DUSP3 inh: VHR1 phosphatase inhibitors, primary screen, biochemical, absorbance, uHTS; recombinant VHR phosphatase, pNPP absorbance; 0.52% of 290,000 active; AID 1654, 2009; Dual specificity protein phosphatase 3 (Homo sapiens), P51452; inhibition, % at 13.3 µM; in the data active = inhibition above about 50%
# Target sequence (P51452 whole entry, looked up): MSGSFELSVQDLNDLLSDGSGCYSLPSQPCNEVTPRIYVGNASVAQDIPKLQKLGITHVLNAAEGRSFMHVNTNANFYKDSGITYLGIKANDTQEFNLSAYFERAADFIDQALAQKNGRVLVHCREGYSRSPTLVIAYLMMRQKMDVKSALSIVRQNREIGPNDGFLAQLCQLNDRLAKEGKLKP
# SARS 3CLpro inh: SARS-CoV 3CLpro protease inhibitors, primary screen, biochemical, quenched FRET; Replicase polyprotein 1ab (Severe acute respiratory syndrome coronavirus), P0C6X7; inhibition, % at 6 µM; recombinant SARS-CoV 3CLpro, quenched FRET peptide cleavage; 0.14% of 290,000 active; AID 1706, 2009; in the data active = inhibition above about 12%
# * hit, by the source's call; · = no result given.
SMILES,CCHF vOTU inh,BJeLR viability,MazEF act,DUSP3 inh,SARS 3CLpro inh
CC(=O)Nc1cc(Cl)c(N=Cc2ccc(O)cc2O)cc1Cl,-9.3,7.9,106.2*,24.4,1.1
COc1ccc(NC(=O)Nc2ccccc2OC)cc1,0.5,9.6,0.8,21.8,3.6
Cc1cc(S(=O)(=O)NC2CC(C)(C)NC(C)(C)C2)c(Cl)cc1Cl,-9.6,8.6,5.4,59.7*,-8.5
CCN(CC)C(=O)CSc1nc2c(sc(=S)n2-c2ccccc2)c(=O)n1-c1ccc(OC)cc1OC,-0.9,-8.3,0.2,13.9,7.0
CCC(=O)N1CCc2cc(Br)c(S(=O)(=O)N3CCC(C(=O)NC(C)(C)C)CC3)cc21,8.5,·,·,·,·
Cc1cc(C)n(-c2nc3ccccc3nc2NCCc2ccccc2)n1,-10.7,-0.3,-16.2,25.2,-1.9
O=c1c2c(-c3ccc([N+](=O)[O-])cc3)ccnc2[nH]n1-c1ccccc1,8.6,-4.0,8.7,58.1*,-5.2
O=C(Cc1ccc(NC(=O)C2CCCN(C(=O)C3CCCC3)C2)cc1)Nc1cccc(C(=O)N2CCCCC2)c1 (stereo not drawn),-5.4,·,4.0,·,·
Cc1nn(-c2ccccc2)c2sc(C(=O)N3CCN(S(=O)(=O)c4ccc(Br)s4)CC3)cc12,-5.6,·,·,·,·
O=C1Cc2ccccc2C(=O)N1c1ccccc1,18.7,0.9,8.7,2.2,0.8
CCN(CC)C(=O)CC[C@@H]1CC[C@]2(CCCN(Cc3ccccn3)C2)O1,1.8,·,·,·,·
CCCc1cc(=O)oc2c(C)c(OCC(=O)c3ccc(N4CCCC4)cc3)ccc12,3.9,·,-3.7,57.9*,1.6
Cc1ccc(C(=O)N/C(N)=N/c2nc3ccccc3o2)cc1,-0.8,2.0,14.9,10.4,4.0
COc1ccc(-c2ccc(-c3noc(-c4ccccc4OC)n3)c(OC)n2)cc1,-23.4,14.2,61.2*,6.5,6.1
Clc1ccc(N=c2ssnc2Cl)nc1,15.4,-3.6,9.4,61.3*,-2.2
O=C(Nc1ccccc1Oc1cccnc1)C1CCCN(Cc2ccc(F)cc2)C1 (stereo not drawn),-5.8,8.0,-1.4,57.1*,-2.8
C[C@@H]1O[C@@H](O[C@H]2C[C@@H](O)[C@]3(CO)[C@H]4[C@H](O)C[C@]5(C)[C@@H](C6=CC(=O)OC6)CC[C@]5(O)[C@@H]4CC[C@]3(O)C2)[C@H](O)[C@H](O)[C@H]1O,·,80.4*,-3.1,24.0,1.0
Fc1cccc(Cl)c1/C=N/Nc1ccccn1,-5.7,1.7,-0.1,10.6,1.8
COc1ccc(N=c2oc3c(OC)cccc3cc2C(=O)NCc2ccco2)c(OC)c1,·,-9.9,64.7*,-3.7,0.5
O=C1C(NC(=O)N2c3ccccc3C=Cc3ccccc32)CCCCN1Cc1ccc(Cl)cc1 (stereo not drawn),4.5,·,·,·,·
O=C(Nc1ccc(Cl)cc1)N1CCSC1=NCc1ccccc1,5.6,0.3,9.9,-0.1,4.9
c1ccc2c(c1)CCN(CCCNc1nc3ccccc3n3cnnc13)C2,12.1,·,3.3,54.2*,-0.9
Cc1ccc(C(=O)C(C)OC(=O)C2CCN(c3ccc(C(F)(F)F)cn3)CC2)cc1C (stereo not drawn),19.3,-10.1,-10.7,·,·
CCOC(=O)/C(=N\Nc1ccc(C(C)=O)cc1)c1csc(Nc2ccccc2)n1,1.1,-6.4,56.5*,11.5,-1.4
O=C(CSc1nnc(CNC(=O)c2ccco2)o1)Nc1ccc(F)cc1F,11.4,-5.6,9.4,52.1*,-5.4
SMILES,CCHF vOTU inh,BJeLR viability,MazEF act,DUSP3 inh,SARS 3CLpro inh
C#CCN1c2ccccc2Sc2cccnc21,-14.8,1.6,71.1*,19.7,-3.0
CCCC(C(=O)NC(C)(C)CC)N(Cc1ccco1)C(=O)CNS(=O)(=O)c1ccccc1 (stereo not drawn),1.0,3.3,5.6,57.6*,-2.4
CCOC(=O)[C@]12CCCC=C1N(CCc1ccc(OC)c(OC)c1)C(=O)[C@H](CC(=O)NCc1ccccc1)C2,6.1,·,·,·,·
CCOc1ccc(-n2c(SCC(=O)Nc3ccc4cn[nH]c4c3)nnc2-c2ccc(C(C)(C)C)cc2)cc1,11.3,·,·,·,·
O=[N+]([O-])c1cccnc1C1OCCO1,1.2,·,3.7,·,·
N#Cc1c(-c2ccccc2F)cc(C2CC2)nc1SCC(=O)c1cccs1,1.4,1.9,65.4*,3.4,0.0
O=C(C1CC1)n1ccc2ccc(-c3ccc4ccn(Cc5ccccc5)c4c3)cc21,-9.9,·,·,·,·
O=c1[nH]c(C2CCN(S(=O)(=O)c3ccc4c(c3)OCCO4)CC2)nc2c1nnn2Cc1ccccc1,12.1,-11.6,-0.7,52.9*,2.6
Cc1nn(-c2ccccc2)c2sc(C(=O)NC3CCCC3)cc12,1.0,·,·,·,·
O=C(O)CN1C(=O)/C(=C\c2cn(CC(=O)N3CCOCC3)c3ccccc23)SC1=S,25.5,-4.3,191.0*,-7.4,1.1
CCCCN1CC(=O)N2[C@H](C[C@@]3(C)c4ccccc4N(S(=O)(=O)c4ccccc4)[C@@H]23)C1=O,-2.8,·,·,·,·
Cc1ccc(Nc2nc(N)nc(CCl)n2)c(C)c1,5.6,121.0*,1.0,13.3,-3.0
O=c1cc(CN2CCc3ccccc32)nc2sccn12,9.7,4.7,-4.3,3.0,4.9
CCCCc1ccc(N2C(=O)[C@@H]3C(CC(N)=O)NC4(C(=O)Nc5ccc(F)cc54)[C@@H]3C2=O)cc1 (stereo partly drawn),5.4,-12.0,4.1,51.2*,-1.8
COc1ccc(N=Cc2nc(-c3ccccc3)oc2OC(C)=O)cc1,6.6,4.1,-25.3,8.5,3.4
O=C(Nc1ccc2cn[nH]c2c1)c1c(Cl)cccc1Cl,-1.0,-7.2,10.3,19.2,-0.4
CC(C)CN1C(=O)[C@@]2(CC(=O)N(C)C2c2ccccc2)c2cc(-n3cc(-c4ccccc4)nn3)ccc21 (stereo partly drawn),-2.0,·,·,·,·
Cc1ccc(C(=O)Oc2oc(-c3ccccc3)nc2C=Nc2ccc(N(C)C)cc2)cc1,-14.0,1.9,870.5*,11.5,-1.3
O=c1[nH]c(Nc2ccccn2)cc2ccccc12,-13.8,4.0,5.6,·,·
C=CCN1C(=O)[C@@H](CC(=O)N2CCN(C(=O)C3CC3)CC2)[C@]2(C(=O)OC)CCCCC=C12,-2.3,·,·,·,·
CCN1C(=O)NC(=O)/C(=C\c2cn(CC(=O)N3CCCCC3)c3ccccc23)C1=O,-6.3,2.7,117.4*,12.5,-1.8
C=CCn1c(O)c(N=Nc2ccccc2O)c2ccccc21,6.1,·,310.8*,·,·
Cc1ccc(-n2c(SCC(=O)Nc3ccccc3-c3ccccc3)nnc2-c2cccs2)cc1,-0.6,·,·,·,·
COc1cc2c(cc1OC)/C(=C/C(=O)c1ccc([N+](=O)[O-])c(C)c1)NCC2,0.4,11.8,74.0*,8.6,-0.8
O=c1cc(-c2ccc(O)cc2)oc2c(-c3c(O)cc(O)c4c(=O)cc(-c5ccc(O)cc5)oc34)c(O)cc(O)c12,20.0,·,4.2,·,·
COCCCNC(=O)c1ccccc1Oc1ccccc1,10.8,5.7,0.5,11.3,6.6
